# From PubChem BioAssay AID1159580 (chemical genetic matrix, 2015)
# Where “and” joins values, the source holds several entries; their conditions need not be identical. Equal values may be shown once. The campaign covered roughly 5,500 compounds. About 2,000 (36%) were called active. Roughly 18% stayed inconclusive and do not appear here. This is one part of the list. Values without a mark were called inactive. No stated cut-off is given here; in the data, active means normalized growth mostly below about 0.91 (no sharp cut-off); inconclusive means no clear call, values can overlap the other calls; inactive means mostly above about 0.92.
# Test: chemical genetic growth profiling, strain panel (AID 1159580);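 further: tested at 20 µM; growth read once vehicle control cultures reached saturation at 30 °C; 1 = growth at the plate median or of vehicle wells; lower values mean less growth of the strain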
# Conditions: growth OD
# [1] = S. cerevisiae deletion strains, locus YAL013W, strain DEP1, active compounds read low
# [2] = S. cerevisiae deletion strains, locus YBR229C, strain ROT2, active compounds read low
# [3] = S. cerevisiae deletion strains, locus YDL101C, strain DUN1, active compounds read low
# [4] = S. cerevisiae deletion strains, locus YDR150W, strain NUM1, active compounds read low
# [5] = S. cerevisiae deletion strains, locus YEL061C, strain CIN8, active compounds read low
# [6] = S. cerevisiae deletion strains, locus YGR078C, strain PAC10, active compounds read low
# [7] = S. cerevisiae deletion strains, locus YGR229C, strain SMI1, active compounds read low
# [8] = S. cerevisiae deletion strains, locus YHR030C, strain SLT2, active compounds read low
# [9] = S. cerevisiae deletion strains, locus YKL190W, strain CNB1, active compounds read low
# [10] = S. cerevisiae deletion strains, locus YLR039C, strain RIC1, active compounds read low
# [11] = S. cerevisiae deletion strains, locus YMR263W, strain SAP30, active compounds read low
# [12] = S. cerevisiae deletion strains, locus YMR307W, strain GAS1, active compounds read low
# [13] = S. cerevisiae deletion strains, locus YNL153C, strain GIM3, active compounds read low
# [14] = S. cerevisiae deletion strains, locus YOL006C, strain TOP1, active compounds read low
# [15] = S. cerevisiae deletion strains, locus YPL055C, strain LGE1, active compounds read low
# [16] = S. cerevisiae deletion strains, locus YPL241C, strain CIN2, active compounds read low
# [17] = S. cerevisiae deletion strains, locus YHR079C, strain IRE1, active compounds read low
# [18] = S. cerevisiae deletion strains, locus YJL095W, strain BCK1, active compounds read low
# [19] = S. cerevisiae deletion strains, locus YJR066W, strain TOR1, active compounds read low
# [20] = S. cerevisiae deletion strains, locus YLR113W, strain HOG1, active compounds read low
# [21] = S. cerevisiae deletion strains, locus YNL183C, strain NPR1, active compounds read low
# [22] = S. cerevisiae deletion strains, locus YOR231W, strain MKK1, active compounds read low
# [23] = S. cerevisiae deletion strains, locus YPL256C, strain CLN2, active compounds read low
smiles,measurement,setting,value
COC(=O)c1cc(OC)c(OC)cc1-n1c(C)ccc1C,normalized growth,[1],0.999
same,normalized growth,[2],0.994
same,normalized growth,[3],0.975
same,normalized growth,"S. cerevisiae deletion strains, locus YDL134C, strain PPH21, active compounds read low",1.03
same,normalized growth,[4],0.947
same,normalized growth,[5],1.01
same,normalized growth,[6],0.987
same,normalized growth,[7],1
same,normalized growth,[8],0.999
same,normalized growth,"S. cerevisiae deletion strains, locus YHR087W, strain rtc3, active compounds read low",0.983
same,normalized growth,"S. cerevisiae deletion strains, locus YJR043C, strain POL32, active compounds read low",0.985
same,normalized growth,"S. cerevisiae deletion strains, locus YJR075W, strain HOC1, active compounds read low",0.963
same,normalized growth,[9],1.01
same,normalized growth,[10],0.993
same,normalized growth,"S. cerevisiae deletion strains, locus YLR058C, strain SHM2 (second series), active compounds read low",0.995
same,normalized growth,"S. cerevisiae deletion strains, locus YLR085C, strain ARP6, active compounds read low",1.01
same,normalized growth,"S. cerevisiae deletion strains, locus YLR262C, strain YPT6, active compounds read low",0.957
same,normalized growth,"S. cerevisiae deletion strains, locus YML094W, strain GIM5, active compounds read low",1
same,normalized growth,"S. cerevisiae deletion strains, locus YMR219W, strain ESC1, active compounds read low",0.998
same,normalized growth,[11],0.91
same,normalized growth,[12],0.948
same,normalized growth,[13],0.983
same,normalized growth,"S. cerevisiae deletion strains, locus YNL298W, strain CLA4 (second series), active compounds read low",1.02
same,normalized growth,"S. cerevisiae deletion strains, locus YNL322C, strain KRE1, active compounds read low",0.99
same,normalized growth,"S. cerevisiae deletion strains, locus YNR030W, strain Alg12, active compounds read low",1.01
same,normalized growth,[14],1
same,normalized growth,[15],0.877
same,normalized growth,[16],1
same,normalized growth,"S. cerevisiae deletion strains, locus YPR135W, strain CTF4, active compounds read low",0.915
same,normalized growth,"S. cerevisiae strains, strain wild type, active compounds read low",1.01
CC(=O)O[C@@H]1CC2C(C)(C)C(=O)CC[C@]2(C)C2CC[C@]3(C)C(=CC(=O)O[C@H]3c3ccoc3)[C@@]21C (stereo partly specified),normalized growth,[1],0.988
same,normalized growth,"S. cerevisiae deletion strains, locus YBR021W, strain FUR4, active compounds read low",0.989
same,normalized growth,[2],0.939
same,normalized growth,"S. cerevisiae deletion strains, locus YCL029C, strain bik1, active compounds read low",0.985
same,normalized growth,"S. cerevisiae deletion strains, locus YDL035C, strain GPR1, active compounds read low",0.964
same,normalized growth,"S. cerevisiae deletion strains, locus YDL074C, strain BRE1, active compounds read low",0.954
same,normalized growth,[3],1
same,normalized growth,"S. cerevisiae deletion strains, locus YDL185W, strain tfp1, active compounds read low",0.966
same,normalized growth,"S. cerevisiae deletion strains, locus YDL192W, strain arf1, active compounds read low",0.971
same,normalized growth,"S. cerevisiae deletion strains, locus YDR101C, strain arx1, active compounds read low",0.959
same,normalized growth,"S. cerevisiae deletion strains, locus YDR162C, strain NBP2, active compounds read low",0.98
same,normalized growth,"S. cerevisiae deletion strains, locus YDR318W, strain mcm21, active compounds read low",0.992
same,normalized growth,"S. cerevisiae deletion strains, locus YDR388W, active compounds read low",0.995
same,normalized growth,"S. cerevisiae deletion strains, locus YDR502C, strain sam2, active compounds read low",1.01
same,normalized growth,[5],0.972
same,normalized growth,"S. cerevisiae deletion strains, locus YER110C, active compounds read low",0.978
same,normalized growth,"S. cerevisiae deletion strains, locus YER155C, strain BEM2, active compounds read low",0.991
same,normalized growth,"S. cerevisiae deletion strains, locus YER167W, strain BCK2, active compounds read low",0.97
same,normalized growth,"S. cerevisiae deletion strains, locus YGL078C, strain dbp3, active compounds read low",1.01
same,normalized growth,"S. cerevisiae deletion strains, locus YGL086W, strain mad1, active compounds read low",0.998
same,normalized growth,"S. cerevisiae deletion strains, locus YGL248W, strain PDE1, active compounds read low",0.999
same,normalized growth,[6],1.02
same,normalized growth,"S. cerevisiae deletion strains, locus YGR135W, strain pre9, active compounds read low",1.07
same,normalized growth,"S. cerevisiae deletion strains, locus YGR252W, strain gcn5, active compounds read low",1.03
same,normalized growth,[8],1.06
same,normalized growth,"S. cerevisiae deletion strains, locus YHR079C, strain IRE1 (second series), active compounds read low",0.975
same,normalized growth,[17],1.04
same,normalized growth,"S. cerevisiae deletion strains, locus YHR094C, strain hxt1, active compounds read low",0.991
same,normalized growth,"S. cerevisiae deletion strains, locus YHR129C, strain ARP1, active compounds read low",0.989
same,normalized growth,"S. cerevisiae deletion strains, locus YHR200W, strain rpn10, active compounds read low",1
same,normalized growth,"S. cerevisiae deletion strains, locus YIL066C, strain RNR3, active compounds read low",0.948
same,normalized growth,"S. cerevisiae deletion strains, locus YIL073C, strain SPO22, active compounds read low",0.977
same,normalized growth,"S. cerevisiae deletion strains, locus YIL125W, strain kgd1, active compounds read low",0.993
same,normalized growth,"S. cerevisiae deletion strains, locus YIR030C, strain dcg1, active compounds read low",0.987
same,normalized growth,[18],1.05 and 1.06
same,normalized growth,"S. cerevisiae deletion strains, locus YJL134W, strain LCB3, active compounds read low",0.98
same,normalized growth,"S. cerevisiae deletion strains, locus YJL168C, strain set2, active compounds read low",0.988
same,normalized growth,"S. cerevisiae deletion strains, locus YJL187C, strain SWE1 (second series), active compounds read low",1.01
same,normalized growth,[19],0.991
same,normalized growth,"S. cerevisiae deletion strains, locus YKL009W, strain mrt4, active compounds read low",0.976
same,normalized growth,"S. cerevisiae deletion strains, locus YKL068W, active compounds read low",0.991
same,normalized growth,"S. cerevisiae deletion strains, locus YKL085W, strain MDH1 (second series), active compounds read low",0.995
same,normalized growth,"S. cerevisiae deletion strains, locus YKL085W, strain MDH1, active compounds read low",0.995
same,normalized growth,[9],0.983
same,normalized growth,"S. cerevisiae deletion strains, locus YKR001C, strain vps1, active compounds read low",0.974
same,normalized growth,[10],0.961
same,normalized growth,"S. cerevisiae deletion strains, locus YLR058C, strain SHM2, active compounds read low",0.979
same,normalized growth,"S. cerevisiae deletion strains, locus YLR102C, strain apc9, active compounds read low",0.99
same,normalized growth,[20],1.03
same,normalized growth,"S. cerevisiae deletion strains, locus YLR268W, strain sec22, active compounds read low",0.956
same,normalized growth,"S. cerevisiae deletion strains, locus YLR371W, strain rom2, active compounds read low",0.967
same,normalized growth,"S. cerevisiae deletion strains, locus YLR418C, strain cdc73, active compounds read low",1
same,normalized growth,"S. cerevisiae deletion strains, locus YML016C, strain PPZ1, active compounds read low",0.978
same,normalized growth,"S. cerevisiae deletion strains, locus YML032C, strain rad52, active compounds read low",0.982
same,normalized growth,"S. cerevisiae deletion strains, locus YML124C, strain tub3, active compounds read low",0.992
same,normalized growth,"S. cerevisiae deletion strains, locus YMR078C, strain ctf18, active compounds read low",0.989
same,normalized growth,"S. cerevisiae deletion strains, locus YMR223W, strain ubp8, active compounds read low",1
same,normalized growth,[12],0.989
same,normalized growth,"S. cerevisiae deletion strains, locus YNL067W, strain RPL9B, active compounds read low",1.04
same,normalized growth,[21],0.989
same,normalized growth,"S. cerevisiae deletion strains, locus YNL233W, strain BNI4, active compounds read low",1.03
same,normalized growth,"S. cerevisiae deletion strains, locus YNL250W, strain rad50, active compounds read low",0.992
same,normalized growth,"S. cerevisiae deletion strains, locus YNL271C, strain bni1, active compounds read low",0.993
same,normalized growth,"S. cerevisiae deletion strains, locus YNL298W, strain CLA4, active compounds read low",0.989
same,normalized growth,"S. cerevisiae deletion strains, locus YNL307C, strain MCK1, active compounds read low",0.982
same,normalized growth,"S. cerevisiae deletion strains, locus YNR052C, strain pop2, active compounds read low",1.04
same,normalized growth,[14],0.932
same,normalized growth,"S. cerevisiae deletion strains, locus YOL012C, strain htz1",0.896
same,normalized growth,"S. cerevisiae deletion strains, locus YOL147C, strain pex11, active compounds read low",0.984
same,normalized growth,"S. cerevisiae deletion strains, locus YOR061W, strain CKA2, active compounds read low",0.934
same,normalized growth,"S. cerevisiae deletion strains, locus YOR069W, strain VPS5, active compounds read low",0.996
same,normalized growth,"S. cerevisiae deletion strains, locus YOR136W, strain idh2, active compounds read low",1
same,normalized growth,"S. cerevisiae deletion strains, locus YOR144C, strain elg1, active compounds read low",0.997
same,normalized growth,"S. cerevisiae deletion strains, locus YOR184W, strain ser1, active compounds read low",0.964
same,normalized growth,[22],1.07
same,normalized growth,"S. cerevisiae deletion strains, locus YOR316C, strain cot1, active compounds read low",0.997
same,normalized growth,[16],0.978
same,normalized growth,[23],1.05
same,normalized growth,"S. cerevisiae deletion strains, locus YPR119W, strain clb2, active compounds read low",0.992
same,normalized growth,"S. cerevisiae deletion strains, locus YPR141C, strain kar3, active compounds read low",0.982
same,normalized growth,"S. cerevisiae deletion strains, locus YPR163C, strain tif3, active compounds read low",0.99
same,normalized growth,"S. cerevisiae deletion strains, locus YPR167C, strain met16, active compounds read low",0.992
same,normalized growth,"S. cerevisiae deletion strains, strain wtn01, active compounds read low",0.967
CC[N+](CC)(CC)CC(=O)Nc1c(C)cccc1C,normalized growth,"S. cerevisiae deletion strains, locus YAL040C, strain CLN3, active compounds read low",0.958
same,normalized growth,"S. cerevisiae deletion strains, locus YCL061C, strain MRC1 (second series), active compounds read low",0.999
same,normalized growth,[4],1
same,normalized growth,"S. cerevisiae deletion strains, locus YDR363W, strain ESC2, active compounds read low",1.02
same,normalized growth,"S. cerevisiae deletion strains, locus YER002W, strain NOP16, active compounds read low",1.01
same,normalized growth,[6],1.02
same,normalized growth,[7],1
same,normalized growth,[11],1
same,normalized growth,"S. cerevisiae deletion strains, locus YNL128W, strain TEP1, active compounds read low",1.01
same,normalized growth,[13],0.995
same,normalized growth,"S. cerevisiae deletion strains, locus YNL175C, strain NOP13, active compounds read low",1
same,normalized growth,"S. cerevisiae deletion strains, locus YNL197C, strain WHI3, active compounds read low",1.01
same,normalized growth,"S. cerevisiae deletion strains, locus YNL224C, strain SQS1, active compounds read low",0.999
same,normalized growth,"S. cerevisiae deletion strains, locus YOR083W, strain WHI5 (second series), active compounds read low",0.999
same,normalized growth,[15],1.01
CC[N+](CC)(CC(=O)Nc1c(C)cccc1C)Cc1ccccc1,normalized growth,[8],0.962
same,normalized growth,[17],0.878
same,normalized growth,[18],0.916
same,normalized growth,[19],0.897
same,normalized growth,[20],0.814 (active)
same,normalized growth,[21],0.851
same,normalized growth,[22],0.899
same,normalized growth,[23],0.868
